Results from PubChem BioAssay (NCATS).
Records with an inconclusive call do not appear. A call without a number means that no potency is given here. A number with no mark means an inactive call. Activity calls are given as the source filed them. Calls follow the shape of the dose curve; as a rule, active = well fitted curve in the direction sought with a large enough effect; inconclusive = small, poorly fitted or top-dose-only effect, or another doubt; inactive = no such curve, though single readings can be large; an effect the other way counts as inactive or inconclusive.

Key:
[1] = test system: NIH3T3; assay: qHTS assay to identify novel small-molecules to repurpose for Merkel cell carcinoma treatment (AID 1296009); conditions: MCC and control cell lines, CellTiter-Glo viability, 72 h; at 44.8 µM (top of the series) unless noted; also: nearly all actives have a fitted effect of over 60% in size
In short: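 After compound transfer in DMSO, plates were kept 72 hr at 37 degree celsius. Luminescent ATP signal from CellTiter-Glo served as viability measure, normalized against DMSO and no-cell controls.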

[2] = test system: C33A; assay: Primary qHTS to identify gynecologic anti-cancer compounds using libraries of approved drugs and bioactive compounds (AID 1345084); conditions: Gynecologic cancer cell panel viability, ATPlite luminescence, 48 h; series mostly up to 57.5 µM; also: nearly all actives have a fitted effect of over 55% in size; also: potency is read from the fitted curve at half-maximal effect
In short: (§1)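 48 h compound exposure at 37 C, 5% CO2; five-point qHTS. ATPlite luminescence readout of cell ATP.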

[3] = test system: CAOV3; assay: as above; conditions: Gynecologic cancer cell panel viability, ATPlite luminescence, 48 h; series mostly up to 57.5 µM
In short: as §1

[4] = test system: CASKI; assay: as above; conditions: Gynecologic cancer cell panel viability, ATPlite luminescence, 48 h; series mostly up to 57.5 µM
In short: as §1

[5] = test system: Es-2; assay: as above; conditions: Gynecologic cancer cell panel viability, ATPlite luminescence, 48 h; series mostly up to 57.5 µM
In short: as §1

[6] = test system: HeLa; assay: as above; conditions: Gynecologic cancer cell panel viability, ATPlite luminescence, 48 h; series mostly up to 57.5 µM
In short: as §1

| Compound | outcome [1] | Potency [2] | Potency [3] | Potency [4] | Potency [5] | Potency [6] | activity change, negative = cytotoxicity [2] | activity change, negative = cytotoxicity [3] | activity change, negative = cytotoxicity [4] | activity change, negative = cytotoxicity [5] | activity change, negative = cytotoxicity [6] |
| --- | --- | --- | --- | --- | --- | --- | --- | --- | --- | --- | --- |
| COC1=CC(=O)O[C@@H](/C=C/c2ccccc2)C1 | inactive | inactive | inactive | inactive | inactive | inactive |  |  |  |  |  |
| CCc1[nH]c2ccc(OC)cc2c1CCN(C)C | inactive | inactive | inactive | inactive | inactive | inactive |  |  |  |  |  |
| CCC(C)(OC(C)=O)C(=O)O[C@H]1[C@H](OC(C)=O)C[C@@H]2[C@@](C)([C@@H]3C[C@H]4C=CO[C@H]4O3)[C@H](C)C[C@H](OC(C)=O)[C@@]2(COC(C)=O)[C@@]12CO2 (some centres undefined) | inactive [at 17.4 µM] | inactive | inactive | inactive | inactive | inactive |  |  |  |  |  |
| Oc1ccc2c3c1O[C@H]1[C@H](N(CCCl)CCCl)CC[C@@]4(O)[C@@H](C2)N(CC2CC2)CC[C@]314 | inactive [at 9.27 µM] |  |  |  |  |  | 3.36% [at 11.6 µM] | 11.9% [at 11.6 µM] | 18.4% [at 11.6 µM] | 3.95% [at 11.6 µM] | 1.82% [at 11.6 µM] |
| Cc1c(Cl)cccc1S(=O)(=O)Nc1nc(CC(=O)N2CCN(C)CC2)cs1 | inactive | inactive | inactive | inactive | inactive | inactive |  |  |  |  |  |
| C/C=C(\C)C(=O)OC1C(C)OC(OC2C(C)OC(OC3CCC4(C)C(=CCC5C4CCC4(C)C(C(C)OC6OC(COC7OC(CO)C(O)C(O)C7O)C(O)C(O)C6O)CCC54O)C3)CC2OC)C(O)C1OC (centres undefined) | inactive [at 9.27 µM] |  |  |  |  |  | 7.57% [at 11.6 µM] | 12.8% [at 11.6 µM] | 9.44% [at 11.6 µM] | 4.35% [at 11.6 µM] | 3.42% [at 11.6 µM] |
| COC1CC(=O)C23C(=O)NC(CC(C)C)C2C(C)=C(C)C(OO)C3/C=C(\C)CCC(O)C1O (centres undefined) | inactive [at 17.4 µM] | inactive | inactive | inactive | inactive | inactive |  |  |  |  |  |
| Clc1ccc(OCC2=NCCN2)cc1Cl | inactive | inactive | inactive | inactive | inactive | inactive |  |  |  |  |  |
| CC1=C2C(=O)C3[C@@H](CC=C4C[C@@H](O)CC[C@@]43C)[C@@H]2CC[C@]12O[C@@H]1C[C@H](C)CN[C@H]1[C@H]2C (some centres undefined) | inactive [at 17.4 µM] | inactive | inactive | inactive | inactive | inactive |  |  |  |  |  |
| OCCCCC#Cc1cncc(OC[C@@H]2CCN2)c1 | inactive | inactive | inactive | inactive | inactive | inactive |  |  |  |  |  |
| C1=C2CCCN[C@H]2[C@@H]2C[C@H]1[C@H]1CCCCN1C2 | inactive | inactive | inactive | inactive | inactive | inactive |  |  |  |  |  |
| CCC1NC(=O)C2C(Cl)C(Cl)CN2C(=O)C(C(C)O)NC(=O)CC(c2ccccc2)NC(=O)C(CO)NC1=O (centres undefined) | inactive [at 17.4 µM] | inactive | inactive | inactive | inactive | inactive |  |  |  |  |  |
| C[C@@H]1C(=O)O[C@H]2[C@H](O)[C@@]34[C@@H]5OC(=O)[C@@]3(O[C@@H]3OC(=O)[C@@H](O)[C@@]34[C@H](C(C)(C)C)[C@H]5O)[C@@]12O | inactive [at 17.4 µM] | inactive | inactive | inactive | inactive | inactive |  |  |  |  |  |
| CC(C)(C)c1cc(C(C)(C)C)c2c(c1)C(O)(C(F)(F)F)C(=O)O2 (centres undefined) | inactive | inactive | inactive | inactive | inactive | inactive |  |  |  |  |  |
| CC1=C2C[C@H]3[C@@H](CC=C4C[C@@H](O)CC[C@@]43C)[C@@H]2CC[C@]12O[C@@H]1C[C@H](C)CN[C@H]1[C@H]2C | inactive | inactive | inactive | inactive | inactive | inactive |  |  |  |  |  |
| COC1C(O)C(C)OC(OC2C(CO)O[C@@H](O[C@@H]3CC4CCC5C(CC[C@]6(C)[C@@H](C7=CC(=O)OC7)CC[C@]56O)[C@@]4(C)[C@H](O)C3)C(O)C2O)C1O (some centres undefined) | inactive [at 17.4 µM] | 794 nM (active) | 2820 nM (active) | 2510 nM (active) | 2820 nM (active) | 2820 nM (active) |  |  |  |  |  |
| CC(C)C1(OO)C=C2C(=O)CC3C(C)(C(=O)O)CCCC3(C)C2CC1 (centres undefined) | inactive | inactive | inactive | inactive | inactive | inactive |  |  |  |  |  |
| CC(=O)OC12C(O)C(C)C3(O)C4C=C(C)C(=O)C4CC(CO)=CC3C1C2(C)C (centres undefined) | inactive [at 17.4 µM] | inactive | inactive | inactive | inactive | inactive |  |  |  |  |  |
| C[C@@](O)(COc1ccc(C#N)cc1)C(=O)Nc1ccc(C#N)c(C(F)(F)F)c1 | inactive | inactive | inactive | inactive | inactive | inactive |  |  |  |  |  |
